# In PubChem BioAssay (Tox21):
# Values without a mark were called inactive. The call rests on the fitted dose curve.
# Test: G protein-coupled receptor (GPCR) small molecule agonists, calcium flux assay: HEK293 wild type cell line counter screen (AID 1920065)
# Details: HEK293 WT calcium flux, fluorescence, agonist mode; series mostly up to 57.6 µM; activation: at the top concentration
# From the text: U.S. Tox21 Program National Center for Advancing Translational Sciences [NCATS] Division of Preclinical Innovation [DPI] U.S. Environmental Protection Agency [EPA] National Institutes of Environmental Health Sciences [NIEHS] National Toxicology Program [NTP] U.S. Food and Drug Administration [FDA] Assay overview: The increased intracellular calcium release that occurred upon G protein-coupled receptor (GPCR) activation led to the frequent use of calcium flux assays to detect GPCR activation. For the purpose of studying and screening compounds that may activate GPCR, receptor-overexpressing models were typically generated using Hek293 wild-type (WT) cells. In order to eliminate the compounds that may have induced calcium release for non-specific activation, a counter-assay utilizing calcium flux on Hek293 WT cells was performed. The data were formulated in order to serve as a control for any calcium flux detection utilizing Hek293 cells with either GPCR overexpression or gene modification. The procurement of Hek293 WT cells from ATCC. Fluorescence intensity can be utilized to determine the activation of the compound in a calcium flux assay. As a counter control, this cell line was utilized to screen the Tox21 10K compound library.
# Assay Protocol Summary: Hek293 cells were dispensed at 1500cells/4uL/well in 1536-well black wall/clear bottom plates using a multidrop dispenser. After the assay plates were incubated at a 37 C/5% CO2 incubator for 18 hours, 4 uL of Calcium Dye Solution was added to each well. The plates were incubated at 37 C for 1 hour. For agonist mode, 23 nL of compounds dissolved in DMSO, positive control (ATP) or DMSO only was transferred to the assay plate by a pin tool station. The fluorescence intensity in the plates was measured using FDSS 7000EX kinetic plate reader with a filter set of Ex/Em=480/540 for 3 min at 1 sec intervals. Each test compound was measured at 15 concentrations and in triplicates.
# On the % scale 0 is the no-effect control and ±100 the full control effect.
row,SMILES,activation
1,CCCCCCOC(=O)CC(CC(=O)OCCCCCC)(OC(=O)CCC)C(=O)OCCCCCC,6.61%
2,CC[N+](C)(CC)CCOC(=O)C1c2ccccc2Oc2ccccc21,-0.741% [at 26.5 µM]
3,CCCCOC(=O)c1ccccc1,-0.82%
4,O=c1[nH]c2ccc(S(=O)CCN3CCC(Cc4ccc(F)cc4)CC3)cc2o1 (stereo not given),-0.0468%
5,O=C(N[C@@H](c1ccccc1)[C@@H]1CCCCN1)c1cccc(C(F)(F)F)c1Cl,0.029%
6,Cc1cccc(OCCOc2cccc(C)c2)c1,0.0594%
7,CSc1ccc(/C=C2/C(C)=C(CC(=O)O)c3cc(F)ccc32)cc1,-0.0756% [at 26.5 µM]
8,O=CN(CCO)CCO,0.218%
9,OCC1CC=CCC1 (stereo not given),0.461%
10,CCN(CCC#N)c1ccc(N=Nc2c(Cl)cc([N+](=O)[O-])cc2Cl)cc1,-0.752%
11,CCOc1ccc(N=Nc2ccc(/C=C/c3ccc(N=Nc4ccc(OCC)cc4)cc3S(=O)(=O)O)c(S(=O)(=O)O)c2)cc1,-0.075%
12,O=C(O)c1ccc(O)c(O)c1,-0.27%
13,COc1ccccc1OCC1CNC(=O)O1 (stereo not given),0.0578% [at 26.5 µM]
14,CCO[C@H](Cc1ccc(OCCc2ccc(OS(C)(=O)=O)cc2)cc1)C(=O)O,-0.0204% [at 26.5 µM]
15,Cc1onc(-c2c(Cl)cccc2Cl)c1C(=O)Cl,-0.916% [at 26.5 µM]
16,Cc1cccc(Nc2ccccc2)c1,-1.06%
17,CN1CCN(c2cc3c(nn2)Oc2ccccc2N3C)CC1,-0.0481% [at 11.8 µM]
18,CC(C(=O)O)c1ccc(C(=O)c2cccs2)cc1 (stereo not given),-0.214% [at 26.5 µM]
19,Cc1cc([N+](=O)[O-])ccc1N,-0.674%
20,COc1cccc(CCc2ccccc2OCC(CN(C)C)OC(=O)CCC(=O)O)c1 (stereo not given),-0.105% [at 26.5 µM]

row,SMILES,activation
1,CCCC(=O)OCCc1ccccc1,1.93%
2,C=CC(C)(CCC=C(C)C)OC(=O)/C=C/c1ccccc1 (stereo not given),-0.561%
3,C[C@H]1C[C@H]2[C@@H]3CCC4=CC(=O)C=C[C@]4(C)[C@@]3(Cl)[C@@H](O)C[C@]2(C)[C@@]1(O)C(=O)CO,1.26% [at 26.5 µM]
4,O=[N+]([O-])c1ccc(O/N=C/c2cc(Br)c(O)c(Br)c2)c([N+](=O)[O-])c1,5.09%
5,Cc1cc(O)c(Cl)c(C)c1Cl,-0.498%
6,CC(CCc1ccc2c(c1)OCO2)NN (stereo not given),0.52% [at 26.5 µM]
7,CC1=NN(c2cccc(S(=O)(=O)O)c2)C(=O)C1,-0.953%
8,Nc1ccc([N+](=O)[O-])cc1O,2.79%
9,CC1CCC(=O)C1=O (stereo not given),0.154%
10,Clc1ccc2cc3ccccc3cc2c1,-0.295%
11,Nc1c(I)cc(I)c(C(=O)N(CCC(=O)O)c2ccccc2)c1I,1.32% [at 26.5 µM]
12,CCCC(=O)O[C@]1(C(=O)CO)CC[C@H]2[C@@H]3CCC4=CC(=O)CC[C@]4(C)[C@H]3[C@@H](O)C[C@@]21C,-0.253% [at 26.5 µM]
13,O=C1c2ccccc2C(=O)c2c(Cl)cccc21,-0.631% [at 26.5 µM]
14,CO[C@H]1C=CO[C@@]2(C)Oc3c(C)c(O)c4c(O)c(c5c(c4c3C2=O)=NC2(CCN(CC(C)C)CC2)N=5)NC(=O)/C(C)=C\C=C/[C@H](C)[C@H](O)[C@@H](C)[C@@H](O)[C@@H](C)[C@H](OC(C)=O)[C@@H]1C,-1.73%
15,Sc1nc(S)nc(S)n1,-0.545% [at 26.5 µM]
16,O=C1CCC(=O)N1Cl,0.416%
17,CC(CC(=O)Cl)CC(C)(C)C (stereo not given),-0.823%
18,CC(C)COC(=O)c1ccc(O)cc1,-0.104%
19,Cc1ccc(C(C)OC(=O)C2(C)CCC(C(=O)O)C2(C)C)cc1 (stereo not given),-0.423% [at 26.5 µM]
20,O=C1NCC2(CCN(CCc3ccccc3)CC2)O1,0.278% [at 26.5 µM]
